Assay [1] in a line: optical density shifts of acrAB sulA E. coli – strain DRC41, OD650, 48 h, E. coli filamentation inducer project, primary screen (AID 1152).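 Further: E. coli MC1000 strain DRC41 lacking acrAB efflux pump and sulA.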 As to conditions: higher = more signal, called active from +8 up or from −8 down.
A short description of assay [2]: probe aLefty1 binding on compound microarray – biochemical, small-molecule microarray, 635/667 nm fluorescence, primary screen (AID 1153).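 Further: score merges spot fluorescence with signal-to-noise ratio from the scanned slide images.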 As to conditions: higher = more signal.
Assay [3] can be described thus: plasmodial surface anion channel blockers, osmotic lysis – cell-based, P. falciparum Indochina, OD700, 1 h, primary screen (AID 1154). As to conditions: P. falciparum Indochina infected RBC osmotic lysis, higher = more signal, called active from +8 up or from −8 down.
A short description of assay [4]: plasmodial surface anion channel blockers, osmotic lysis – cell-based, P. falciparum Indochina, OD700, 2 h, primary screen (AID 1155).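 Further: lysis reports solute entry through the parasite surface anion channel PSAC.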 As to conditions: P. falciparum Indochina infected erythrocytes, higher = more signal, called active from +8 up or from −8 down.
The nature of assay [5]: changes in parasitized red cell lysis, either direction – P. falciparum Indochina, OD700, 3 h, PSAC antagonist project, primary screen (AID 1156). As to conditions: P. falciparum-infected erythrocytes, osmotic lysis, higher = more signal, called active from +8 up or from −8 down.
Assay [6] in a line: plasmodial surface anion channel blockers, osmotic lysis – cell-based, P. falciparum Indochina, OD700, 18 h, primary screen (AID 1157). As to conditions: P. falciparum Indochina infected erythrocytes, osmotic lysis OD700, 18 h; higher = more signal, called active from +8 up or from −8 down.
Assay [7] in a line: S6 kinase pathway phospho-S6 level changes – cell-based, A549, cytoblot, luminescence, serum-stimulated, primary screen (AID 1158).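 Further: serum-stimulated A549 lung adenocarcinoma cells; signal is phosphorylated S6 detected by cytoblot immunostaining with HRP secondary.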 As to conditions: 5 h, higher = more signal.
The target of assay [8] is NADPH oxidase 2 (Homo sapiens) (UniProt P04839). Kind of assay: compounds shifting NOX2 Amplex Red fluorescence – cell-based, HEK293-NOX2, PMA-stimulated, NOX inhibitor project, primary screen (AID 1159). Further: test concentration not given here. As to conditions: 45 min, higher = more signal, called active from +8 up or from −8 down.
Assay [9] concerns the target NADPH oxidase 4 (Homo sapiens) (UniProt Q9NPH5). Kind of assay: compounds shifting NOX4 Amplex Red fluorescence – cell-based, HEK293-NOX4, tetracycline-induced, NOX inhibitor project, primary screen (AID 1160). As to conditions: HEK293-NOX4, Amplex Red H2O2 fluorescence, 45 min; higher = more signal, called active from +8 up or from −8 down.
Assay [10] addresses NADPH oxidase 5 (Homo sapiens) (UniProt Q96PH1). Kind of assay: compounds shifting NOX5 Amplex Red fluorescence – cell-based, HEK293-NOX5, NOX inhibitor project, primary screen (AID 1161). As to conditions: HEK293-NOX5, ionomycin, 45 min, higher = more signal.
A short description of assay [11]: compound effects on lung adenocarcinoma cell viability – A549, calcein-AM fluorescence, 48 h, basal, profiling panel (AID 1162). Further: test concentration not given here. As to conditions: higher = more signal.
Assay [12] can be described thus: compound effects on differentiated 3T3-L1 adipocyte viability – cell-based, 3T3-L1 adipocytes, calcein-AM fluorescence, 48 h, basal, profiling panel (AID 1163). Further: test concentration not given here. As to conditions: 3T3-L1 adipocytes viability, higher = more signal.
Assay [13] can be described thus: compound effects on hepatocellular carcinoma cell viability – HepG2, calcein-AM fluorescence, 48 h, basal, profiling panel (AID 1164). Further: test concentration not given here. As to conditions: higher = more signal.
The nature of assay [14]: compound effects on multiple myeloma cell viability – MM1S, calcein-AM fluorescence, 48 h, basal, profiling panel (AID 1165). Further: test concentration not given here. As to conditions: higher = more signal.
Assay [15] is described as follows: calcein-AM signal in unstimulated myeloma cells – cell-based, calcein-AM fluorescence, 48 h, PK04 Diversity Set, profiling panel (AID 1166).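 Further: cells grown under basal conditions without added stimulus; test concentration not given here.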 As to conditions: RPMI8226 myeloma viability, higher = more signal.
Assay [16] in a line: JC-1 mitochondrial signal, unstimulated HepG2 cells – cell-based, JC-1 fluorescence, 24 h, 100 nL compound, profiling panel (AID 1167). Further: test concentration not given here. As to conditions: HepG2 mitochondrial potential, higher = more signal.
Assay [17] is described as follows: JC-1 mitochondrial signal, unstimulated adipocytes – cell-based, JC-1 fluorescence, 3T3-L1 adipocytes, 24 h, 100 nL compound, profiling panel (AID 1168). Further: test concentration not given here. As to conditions: JC-1 mitochondrial fluorescence, higher = more signal, called active from +8 up or from −8 down.
Assay [18] can be described thus: JC-1 mitochondrial signal, unstimulated myeloma cells – cell-based, JC-1 fluorescence, RPMI8226, 24 h, 100 nL compound, profiling panel (AID 1169). Further: test concentration not given here. As to conditions: JC-1 mitochondrial potential fluorescence, higher = more signal.
Assay [19] is described as follows: JC-1 mitochondrial signal, unstimulated MM1S myeloma – cell-based, JC-1 fluorescence, 24 h, 100 nL compound, profiling panel (AID 1170). Further: test concentration not given here. As to conditions: MM1S mitochondrial potential, higher = more signal.
Assay [20] in a line: resazurin metabolic signal in A549 cells – cell-based, resazurin fluorescence, 24 h, PK04 Diversity Set, profiling panel (AID 1171). Further: test concentration not given here. As to conditions: A549 viability, higher = more signal, called active from +8 up or from −8 down.

The values below come from PubChem BioAssay.

SMILES strings stand for the structures. Active and inactive are the calls of the source.

NADPH oxidase 4 (Homo sapiens), sequence (Q9NPH5 whole entry, looked up): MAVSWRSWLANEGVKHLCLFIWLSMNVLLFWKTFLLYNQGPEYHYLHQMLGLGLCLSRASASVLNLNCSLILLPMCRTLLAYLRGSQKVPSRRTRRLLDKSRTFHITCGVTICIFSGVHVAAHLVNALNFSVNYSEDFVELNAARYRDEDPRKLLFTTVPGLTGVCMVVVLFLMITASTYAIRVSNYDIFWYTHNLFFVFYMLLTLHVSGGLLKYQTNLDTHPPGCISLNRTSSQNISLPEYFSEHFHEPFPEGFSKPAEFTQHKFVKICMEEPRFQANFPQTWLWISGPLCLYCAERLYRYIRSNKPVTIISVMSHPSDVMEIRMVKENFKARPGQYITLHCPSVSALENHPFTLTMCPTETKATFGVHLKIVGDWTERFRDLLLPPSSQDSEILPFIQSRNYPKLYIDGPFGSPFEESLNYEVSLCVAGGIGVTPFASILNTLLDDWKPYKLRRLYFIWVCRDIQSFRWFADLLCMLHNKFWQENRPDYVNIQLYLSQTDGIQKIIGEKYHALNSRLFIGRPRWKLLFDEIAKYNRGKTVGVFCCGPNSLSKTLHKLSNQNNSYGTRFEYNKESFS
NADPH oxidase 5 (Homo sapiens), sequence (Q96PH1 whole entry, looked up): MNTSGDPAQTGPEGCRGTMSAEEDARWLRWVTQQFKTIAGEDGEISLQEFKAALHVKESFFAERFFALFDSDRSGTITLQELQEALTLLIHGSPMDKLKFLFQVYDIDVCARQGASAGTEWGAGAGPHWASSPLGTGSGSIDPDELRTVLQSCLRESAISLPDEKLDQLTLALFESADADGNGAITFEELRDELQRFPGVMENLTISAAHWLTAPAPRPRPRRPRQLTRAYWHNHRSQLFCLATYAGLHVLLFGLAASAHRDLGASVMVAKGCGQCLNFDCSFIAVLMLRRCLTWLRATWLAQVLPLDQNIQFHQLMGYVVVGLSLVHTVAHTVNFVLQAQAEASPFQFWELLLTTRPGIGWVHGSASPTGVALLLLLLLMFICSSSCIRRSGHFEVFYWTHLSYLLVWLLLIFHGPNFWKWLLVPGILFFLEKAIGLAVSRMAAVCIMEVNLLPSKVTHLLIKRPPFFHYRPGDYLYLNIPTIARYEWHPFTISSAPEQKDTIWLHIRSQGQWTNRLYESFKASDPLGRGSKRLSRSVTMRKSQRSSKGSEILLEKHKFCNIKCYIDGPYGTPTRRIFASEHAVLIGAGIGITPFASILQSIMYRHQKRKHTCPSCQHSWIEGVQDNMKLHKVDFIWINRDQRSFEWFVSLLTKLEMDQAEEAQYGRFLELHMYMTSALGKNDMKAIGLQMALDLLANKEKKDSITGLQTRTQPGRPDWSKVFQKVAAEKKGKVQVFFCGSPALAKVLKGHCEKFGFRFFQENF
NADPH oxidase 2 (Homo sapiens), sequence (P04839 whole entry, looked up): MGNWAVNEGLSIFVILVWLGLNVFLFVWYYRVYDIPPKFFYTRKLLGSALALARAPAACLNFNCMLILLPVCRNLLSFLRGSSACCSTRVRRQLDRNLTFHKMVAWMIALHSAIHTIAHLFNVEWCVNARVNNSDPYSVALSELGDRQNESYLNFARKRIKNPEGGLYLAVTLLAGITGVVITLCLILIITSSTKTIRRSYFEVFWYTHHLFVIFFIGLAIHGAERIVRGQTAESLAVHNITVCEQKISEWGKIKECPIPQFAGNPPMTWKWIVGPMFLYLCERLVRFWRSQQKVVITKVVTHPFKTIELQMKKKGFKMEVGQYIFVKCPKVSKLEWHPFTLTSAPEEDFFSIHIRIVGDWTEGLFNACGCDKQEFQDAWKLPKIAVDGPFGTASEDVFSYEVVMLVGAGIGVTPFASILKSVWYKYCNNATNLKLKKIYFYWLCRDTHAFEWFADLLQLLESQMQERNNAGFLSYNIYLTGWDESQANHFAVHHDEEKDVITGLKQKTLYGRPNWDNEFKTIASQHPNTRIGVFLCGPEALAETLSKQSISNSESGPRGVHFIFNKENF

With `COC(=O)[C@@]1(Cc2ccc(OC)cc2)[C@H]2c3cc(C(=O)N(C)C)[nH]c3C[C@H]2CN1C(=O)c1ccccc1`, the z-score in assay [1] was -0.439 (inactive); in assay [3], 5.74 (inactive); in assay [4], 0.806 (inactive); in [5] it was 0.395 (inactive); in [6], 0.764 (inactive); in assay [7], -0.38. Further, the z-score in assay [8] is 0.371 (inactive); in assay [9], 0.602 (inactive); in assay [10] it was -1.58; in assay [11], -0.974; in [12], -0.539; in assay [13], 0.683. Moreover, the z-score in assay [14] is 0.945; in assay [15], 0.184; in assay [16], 1.46; in [17] it was -0.372 (inactive); in assay [18] it was -0.582; in assay [19] it was -0.488. The z-score in assay [20] is 0.145 (inactive). The compound further registered a composite z-score in assay [2] of -0.0969.

With `COc1ccc(C(=O)Nc2cccc(CN3C(=O)[C@@]4(O[C@@H](CC(=O)N5CCC[C@H]5CO)[C@H]([Si](C)(C)c5ccc(OC)cc5)[C@H]4C)c4ccccc43)c2)cc1`, the z-score in assay [1] is -0.184 (inactive); in assay [3], 4.51 (inactive); in assay [4] it was 1.32 (inactive); in [5] it was 0.691 (inactive); in assay [6], 0.696 (inactive); in [7], 1.31. For the same compound, the z-score in [8] was 1.24 (inactive); in assay [9], 0.982 (inactive); in assay [10] it was 4.72; in assay [11], -0.273; in [12], 0.695; in assay [13], -0.765. Moreover, the z-score in [14] was -2.74; in [15] it was -4.26; in [16] it was 1.98; in assay [17] it was 0.487 (inactive); in assay [18], -1.13; in assay [19], -1.06. Further, the z-score in assay [20] is -0.35 (inactive). The compound also registered a composite z-score in [2] of -0.06.

Turning to `CO[C@H]1O[C@H](CO)[C@@H](OC(=O)Nc2ccccc2-c2ccccc2)[C@H](OC(=O)Nc2ccccc2)[C@H]1OC(=O)Nc1ccccc1`, the z-score in assay [1] was 0.299 (inactive); in assay [3], 2.62 (inactive); in [4], 0.772 (inactive); in assay [5] it was 0.375 (inactive); in [6], 0.521 (inactive); in assay [7], 0.144. The z-score in assay [8] was -1.62 (inactive); in assay [9], -1.72 (inactive); in assay [10], -1.4; in assay [11], -1.66; in assay [12], 1.29; in assay [13] it was -1.74. Besides, the z-score was -2.76 in [14]; -3.36 in assay [15]; -0.216 in assay [16]; 0.877 (inactive) in assay [17]; -0.747 in [18]; -0.558 in [19]. Also, the z-score in [20] is -3.34 (inactive). The composite z-score in assay [2] came out at 0.0405.

Regarding `C=CCN1Cc2ccccc2[C@H]2OC(c3ccc(OCCCO)cc3)=N[C@@]2(CCS(=O)(=O)c2ccccc2)C1=O`, the z-score was -0.028 (inactive) in [1]; 30.4 (active) in assay [3]; 27.2 (active) in assay [4]; 1.47 (inactive) in assay [5]; 6 (inactive) in assay [6]; -0.272 in assay [7]. Also, the z-score in [8] was -0.697 (inactive); in [9], 1.93 (inactive); in assay [10], 0.119; in assay [11], 0.0622; in assay [12] it was 0.413; in assay [13], -0.37. Also, the z-score is -1.56 in assay [14]; -0.209 in assay [15]; -0.971 in assay [16]; -0.509 (inactive) in [17]; -0.798 in assay [18]; -0.0644 in assay [19]. The z-score in assay [20] was 0.0687 (inactive). Besides, the composite z-score in [2] came to 0.607.

Take `COc1ccc([Si](C)(C)[C@H]2[C@H](CCO)O[C@@]3(C(=O)N(Cc4cccc(N5C(=O)c6ccccc6Oc6ccccc65)c4)c4ccccc43)[C@@H]2C)cc1`: the z-score in [1] was 0.253 (inactive); in [3], 2.63 (inactive); in [4] it was 2.78 (inactive); in assay [5] it was 0.979 (inactive); in assay [6] it was 1.6 (inactive); in assay [7] it was 0.87. For the same compound, the z-score in assay [8] is -1.93 (inactive); in [9], 2.27 (inactive); in [10], 1.1; in [11] it was -1.24; in assay [12], 0.508; in [13], -4.22. Moreover, the z-score was -2.87 in assay [14]; -4.3 in assay [15]; -0.19 in [16]; 2.27 (inactive) in [17]; -1.03 in assay [18]; -1.84 in [19]. For the same compound, the z-score in assay [20] is -2.25 (inactive). In assay [2], this compound registered a composite z-score of 0.119.

For `C=C(/C(=C/C[C@@H](OC(C)=O)c1cccc(OCCO)c1)c1cnc2ccccc2c1)C(C)C`, the z-score was 0.509 (inactive) in [1]; 12.5 (active) in assay [3]; 2.52 (inactive) in [4]; 1.24 (inactive) in [5]; 0.895 (inactive) in assay [6]; 0.328 in [7]. The z-score is -1.71 (inactive) in assay [8]; -0.885 (inactive) in [9]; -1.73 in assay [10]; 0.295 in assay [11]; 1.53 in assay [12]; 0.224 in [13]. The z-score is -1.07 in [14]; -1.97 in [15]; -1.63 in [16]; -0.436 (inactive) in [17]; -0.533 in assay [18]; 0.581 in [19]. Further, the z-score in [20] was -0.322 (inactive). In assay [2], this compound yielded a composite z-score of 0.0582.

In the case of `CN(C)CCCC[C@@H]1NC(=O)[C@@H]2C[C@H](C(=O)NCCCCCN)[C@H](c3cccc(OCCO)c3)N2C1=O`, the z-score in assay [1] was 2.96 (inactive); in [3], 1.11 (inactive); in assay [4], -0.469 (inactive); in assay [5], -1.52 (inactive); in assay [6] it was -2.07 (inactive); in assay [7] it was 2.77. For the same compound, the z-score was 0.635 (inactive) in assay [8]; 0.585 (inactive) in assay [9]; 1.57 in assay [10]; 2.2 in assay [11]; 0.494 in [12]; 1.44 in assay [13]. Further, the z-score in [14] is -0.0351; in assay [15] it was 0.891; in assay [16] it was 1.63; in [17], -1.03 (inactive); in [18], -0.891; in assay [19], 0.697. Besides, in [20], the z-score was 1.08 (inactive). In addition, the composite z-score in assay [2] was 0.25.

In the case of `CCOc1cc(C(O)C2C=CC3C(=O)N(c4ccccc4)C(=O)C3N2Nc2ccccc2F)ccc1O` (stereo not given), the z-score is -0.469 (inactive) in assay [1]; 6.56 (inactive) in assay [3]; 1.27 (inactive) in assay [4]; -0.0788 (inactive) in [5]; 0.926 (inactive) in [6]; -0.824 in [7]. For the same compound, the z-score in assay [8] is -2.32 (inactive); in assay [9] it was -4.37 (inactive); in [10], -4.13; in assay [11], 0.0113; in assay [12] it was 0.521; in [13], 0.294. Moreover, the z-score in assay [14] was -0.495; in assay [15] it was -0.18; in [16] it was -1.58; in [17], -0.945 (inactive); in assay [18] it was -0.853; in [19], 0.699. For the same compound, the z-score in [20] is -0.928 (inactive). For the same compound, the composite z-score in [2] stood at 0.875.

Consider `C=CCNC(=O)[C@H]1[C@@H]2C(=O)O[C@@H](c3ccccc3)[C@@H](c3ccccc3)N2[C@@H](c2ccccc2OCCO)[C@]12C(=O)N(C(=O)OCCOC)c1ccc(C#Cc3ccc(OC)cc3)cc12`, for which the z-score was 0.296 (inactive) in assay [1]; 2.46 (inactive) in assay [3]; 1.98 (inactive) in assay [4]; 0.0435 (inactive) in [5]; 1.25 (inactive) in assay [6]; 0.638 in [7]. Besides, the z-score in [8] is 1.74 (inactive); in [9], 0.404 (inactive); in assay [10], 0.673; in assay [11], 0.005; in assay [12], -0.182; in assay [13], 0.0823. The z-score in [14] is -1.05; in assay [15], -1.15; in assay [16] it was 0.421; in [17] it was 3.69 (inactive); in assay [18], -0.981; in assay [19], -1.13. The z-score in assay [20] was -0.958 (inactive). Further, the composite z-score in assay [2] was 0.0114.
